Reference: the supplement of paper PMC11417369
± gives the standard deviation of the averaged measurements. In all, about 25,000 sequences were measured (“ln(normalized median fluorescence intensity)”: median about 7.9, highest 2% from about 11 on). The list comes from a sample in which the highest values are over-represented; it also holds similar and randomly drawn sequences.

Tested on: PfAP2-I AP2 domain 3 (GST-tagged)
Assay: gcPBM binding intensity (ln(normalized median fluorescence intensity)); higher = stronger DNA binding
How it was run: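 In this array assay, P. falciparum DNA-binding domains with a GST tag, expressed in E. coli, were applied for 1 h to primer-extended double-stranded 36-bp intergenic genomic probes and negative controls on an Agilent 4 × 180k array. Bound protein was visualised with Alexa488 anti-GST antibody at 488 nm. Binding intensity is the highest Masliner-normalised natural-log median intensity across replicate spots of either probe orientation.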

| Sequence | gcPBM binding intensity (ln) |
| --- | --- |
| AAAAATGTATGTATGGTGCAGTATTCATATCATTTT [GTGCAC_site9458] | 10.93 ± 0.057 |
| ATTAAAAGTTTATACAAATAAAAAACAAAACAAAAA [CACACA_negctrl_site1030] | 7.7 ± 0.55 |
| TATAAACCTTTTTGCACGCACACAAAAAAAAAATAA [CACACA_site168] | 9.99 ± 0.46 |
| TAAACATAAATATGCACACATATACATATATTCATA [CACACA_site2667] | 8.69 ± 0.099 |
| CCATCTTTTTTACGATGTACAAGTATAAGGTATACG [XGTACX_site2697] | 7.76 ± 0.46 |
| TAATATACATATATATGTACATATATATATATATAT [XGTACX_site2684] | 9.09 ± 0.47 |
| AATGTACGTTTTATAACACACACACTAATAAAAAAA [CACACA_site9286] | 8.23 ± 0.36 |
| TTACAATAAATTATAGTGCAATATTTTATTTAATAT | 10.6 ± 0.36 |
| TTTTTTTTTTTTTTTGCACACTATATTTAATATAAG [CACACA_site2444] | 9.42 ± 0.21 |
| TCTATGAATTAATATGCATGTAACGTATTTATACTT [TGCATGCA_site669] | 7.67 ± 0.83 |
| ATATATATATATATATGTACTAATTAATATTTCGAG [XGTACX_site580] | 9.45 ± 0.49 |
| TGTATAACCTGTGTTACACACATTAAAATTTATATA [CACACA_site4449] | 7.67 ± 0.46 |
| TTAACATAAATATATACACACCAATGATGGCATTTA [CACACA_site4952] | 7.51 ± 0.52 |
| TATTTTATAATAGGCACACATATAAAAATATATATA [CACACA_site4127] | 7.96 ± 0.52 |
| GGTTACATTTTATTTTGTACATAAAAATTTTTATTT [XGTACX_site218] | 8.15 ± 0.53 |
| TATATCATTATATAAACACACAATATGTTTTTTATA [CACACA_site3781] | 7.42 ± 0.54 |
| ATTTAATGTATTTTGCGTACGAATTATTTTATTTCA [XGTACX_site7331] | 7.93 ± 0.49 |
| AGATATAATAAATATACACACATATATATATATATA [CACACA_site962] | 9.2 ± 0.76 |
| TATAATTATATTTGGAGTACAAATTTTTTTTTTTTT [XGTACX_site7494] | 7.765 ± 0.007 |
| ACACATAATATAAAGGTGCTATATTGTATTCATTTT [GTGCAC_site9457] | 10.1 ± 0.2 |
| TTGTTCTTTTGAAAGGTGCAAAAGAAAAATAATTAA | 11.1 ± 0.54 |
| GTATAATATTTTAATGCACACACACTAATAAAAAAA [CACACA_site8939] | 11.1 ± 0.76 |
| ATATTTTAATTATAAAGTACATAAAAATATATAAAC [XGTACX_site6705] | 7.92 ± 0.35 |
| TTTTCATTTGTGACAGTGCAAAATGTTATATTAAAA [GTGCAC_site9647] | 9.99 ± 0.3 |

| Sequence | gcPBM binding intensity (ln) |
| --- | --- |
| TTATTTTATTTTTTTGTGCACATATATATTTATAAA [GTGCAC_site9615] | 10.86 ± 0.028 |
| TATAATAATATAATGGTGCATGTATATAACCATATA | 9.21 ± 0.14 |
| AGTAATTATTTTAGAGTGCATAGTTTTTTAATAAAT | 9.54 ± 0.18 |
| ATGAAATATTTATTTGTGCACTTAATTTGTTGGAAA | 11.2 ± 0.21 |
| AAATATAAAGTGCACACACACAAAAAAAGAAAAAAA [CACACA_site6452] | 10.2 ± 0.36 |
| TTTATTTTCCAAAGGGTGCACATAGTTAAAACGATA [GTGCAC_site9855] | 11.1 ± 0.29 |
| ATTTTTCTAAAATACTGTACAAAGGTGCATAAAAAG [XGTACX_site4425] | 11.8 ± 0.87 |
| AATAATATATATTACACACGCATCGTTCATTTATTT [CACACA_site2391] | 7.87 ± 0.92 |
| CTATTATAATATTTTACACACCATGTAAAATATATA [CACACA_site3206] | 7.75 ± 0.39 |
| ATTACAATATATACGTGTACATATTACCACCGCTAC [XGTACX_site2308] | 8.46 ± 0.7 |
| TGTAATGTTTACAACACACAAATTATAAATACAAAA [CACACA_site5047] | 7.67 ± 0.59 |
| TTTCTGTGTTTTGGTTGTACACACGCTACATTATAT [XGTACX_site5669] | 8.53 ± 0.67 |
| AAAAATAAAGAAACAGGTACGCATATATTAAGATAT [XGTACX_site8097] | 7.98 ± 0.78 |
| TCTATTTTTTATATGGTGCATTGTTCTTATTAATAT [GTGCAC_site9392] | 10.8 ± 0.71 |
| TTAATGCACTTTATTACACACACTAGTTCATTACCT [CACACA_site2294] | 11.5 ± 0.95 |
| AAATACCTGATATATACACACTATGTTTTTCTTTTT [CACACA_site6680] | 7.77 ± 0.81 |
| ATTCTTAAAAAATAAGTGCAAAATAATTAAATAAAT | 10.23 ± 0.014 |
| TTTTTTTCATAAGAAGCACACAAAAAATGATAGAGA [CACACA_site8401] | 8.29 ± 0.4 |
| CCCGTAAATACAAAAAGTACAAAAGTTCATCTTATA [XGTACX_site1154] | 7.93 ± 0.99 |
| AATAAGTAACAAAATACACACATATAGGTAATTATA [CACACA_site6949] | 7.62 ± 0.59 |
| TTTTTAATTTTGTGGGTGCTTTCGTGTTATTATATA | 9.415 ± 0.021 |
| GATAGACACGTGCACACATGCAATACTTTATTCAGT [TGCATGCA_site778] | 10.1 ± 0.32 |
| AAGAACATATTATATACATGCATAATTCGATAGATT [TGCATGCA_site882] | 7.9 ± 0.69 |
| ATATGCATAAAAAGAGGTACACATAAAATATATATA [XGTACX_site5864] | 8.19 ± 0.64 |

| Sequence | gcPBM binding intensity (ln) |
| --- | --- |
| CCATGATTATTAGATTGTACATAACATACAAATTGA [XGTACX_site314] | 7.68 ± 0.45 |
| TTATAAATTTAAAAAGTGCATAATAATAACAAAAAG | 11.2 ± 0.67 |
| ATATTATAATTGAAGGTGCAAAATGTAATATAGATA [GTGCAC_site9661] | 10.9 ± 0.49 |
| AATTAAATTACTTATACACACATAAAATGTCTGTAT [CACACA_site997] | 7.76 ± 0.34 |
| TATTATTCAAAATTTGTGCACAAAATTAAAGGAACA | 10.8 ± 0.27 |
| ATATCGTGTGCATTAACACACATTTATTTGAATAAA [CACACA_site7162] | 10.9 ± 0.5 |
| AAAATTTCTTTTTTTTGTACATATATAATAATATAT [XGTACX_site7107] | 7.82 ± 0.39 |
| TTTATATAAATTTAAGTGCAAAATGAACAAGTGAAA | 10.1 ± 0.15 |
| TGTAAATTATAACGTGCACACATATTTAAAATGAAA [CACACA_site8915] | 11.2 ± 0.15 |
| ATGTATATATATATATGTACTAATTAGTAATTTACG [XGTACX_site6276] | 7.87 ± 0.32 |
| CATTAAAATATGAGATGTACACAATATCTATTATAT [XGTACX_site4979] | 7.82 ± 0.51 |
| ATATTGCTTATTTGATGTACGAATACACTAGTATTA [XGTACX_site4536] | 7.79 ± 0.64 |
| TTTTTTTTTTTTTTGGTGCGTTTATATATAAATATA | 10.4 ± 0.86 |
| TATATATATATAATTGTGCACATAATTTTAAACCAA | 11.1 ± 0.13 |
| AGGATATAAAGTTGTGCATGTCAAGTGCACCGTATT [TGCATGCA_site451] | 11 ± 0.35 |
| AATCAATTAATATTAGCATAAAATTTTATTATTTTG [XGTACX_negctrl_site479] | 7.46 ± 0.71 |
| TGGTATATTATTTTTTGTACACATAAATGAAACATT [XGTACX_site5345] | 8.04 ± 0.22 |
| AATACATGAATATGTAGTACAGAAAAAAAAAATATA [XGTACX_site1945] | 7.89 ± 0.6 |
| AAAAAAAAAAAAAAAACACACATAAATAGCTCAAAT [CACACA_site3973] | 8.78 ± 0.49 |
| TCACATTTTGGACACGTGCACATATATTTGATACAT | 9.48 ± 0.33 |
| TATATATATATATATGTGCACATATATATGATATTA | 9.79 ± 0.28 |
| ATGTGATAGAAGTACACACACATATGTATTTATAAT [CACACA_site5075] | 7.84 ± 0.59 |
| CAACCTTTTTTGTTGGTGCATAATTTTTTTTTCTTT | 10.9 ± 0.52 |
| TCGTTATCCATCTTCACACATATATATAGTAATATA [CACACA_site5492] | 8.27 ± 0.49 |

| Sequence | gcPBM binding intensity (ln) |
| --- | --- |
| ACAAAATTTACAAAATGTACAAAATTTACAAAGTAT [XGTACX_site6463] | 7.54 ± 0.56 |
| AAATACTTAACATTGGTGCATATTTGTAAAATTATT [GTGCAC_site9515] | 10.3 ± 0.55 |
| ATATATATATAGTGCACACATATAAAATATATATAA [CACACA_site2745] | 11.29 ± 0.078 |
| ATATTTTATATATTTGTGCACAATATTATAATATAT | 11.04 ± 0.049 |
| TTTCTTCGAAATAGAACACTTGTGCAAAATAAGCAA [XGTACX_negctrl_site361] | 9.9 ± 0.23 |
| TATTCAATACTTAATGCACACAATAAAAAAAATATG [CACACA_site2467] | 10.9 ± 0.71 |
| TACAGATACAGATACACACACACACCGAAATAAATA [CACACA_site4865] | 7.84 ± 0.37 |
| AACATTTCCTTTCTGTGTACATATAAACCCATCTAT [XGTACX_site2071] | 8.13 ± 0.64 |
| GATAGATAATATTTTAGTACATAAACAATTAAATAT [XGTACX_site4125] | 7.91 ± 0.44 |
| AAAATAAATAAAAAAAGTACATATATAATTTATAAA [XGTACX_site2411] | 7.75 ± 0.39 |
| TGCAAAAAATTCCACACACACACACGCATATAAATA [CACACA_site6696] | 7.95 ± 0.38 |
| AAATATTTATAGGTTTGTACTTATAAATAAAAAAAA [XGTACX_site7360] | 7.83 ± 0.41 |
| AATAAATTAGAAGGATGTACTTTGTTTAATATAGAG [XGTACX_site1943] | 7.83 ± 0.37 |
| AGAAGAAATATGTAAAAAATTTTATATTCACACACA [GTGCAC_negctrl_site441] | 8.15 ± 0.33 |
| CAACAACAAATGAGAAGTACATAAATATTAACAATA [XGTACX_site4625] | 7.68 ± 0.4 |
| GGTGTTTTTCACAGATGTACACAAATAAAAAAGAAA [XGTACX_site4454] | 8.39 ± 0.47 |
| AACTAATAGTATATTACATGCAAAAGTAAAAGTAAA [TGCATGCA_site411] | 8.02 ± 0.78 |
| ACTATAAATATATAAATATATATATATATATATATA [GTGCAC_negctrl_site65] | 9.34 ± 0.8 |
| TATACAACTTTATGAAGTACAAAAAGTTCTATATAT [XGTACX_site3866] | 7.52 ± 0.44 |
| TACTTTTCTTAAAGATGTACGTTTTAAAAATAAAAT [XGTACX_site14] | 7.81 ± 0.2 |
| AAAAATATAATATAATGTACACAAAAAAAAAAAAAT [XGTACX_site4914] | 8.18 ± 0.15 |
